Measured values taken from PubChem BioAssay AID720650 (Broad Institute, 2013).
Values without a mark were called inactive. Active and inactive are the calls of the source. The rule behind the calls is not given here.

Assay: Biochemical counterscreen for C difficile toxins, absence of UDPG, inhibitor dose response (AID 720650)
Conditions: series mostly up to 19.5 µM

Row | Compound | AC50
1 | COC(=O)Cc1ccc(NC(=S)NCc2ccco2)cc1 | inactive
2 | Oc1ccc(/C=N/N2CCN(Cc3ccccc3)CC2)cc1 | > 39 µM
3 | Cc1ccc(C2=NS(=O)(=O)N(C)C(C(=O)NCc3ccc(F)cc3)=C2)cc1 | inactive
4 | CCn1c(C)nc2cc(C(=O)N/N=C/c3ccc(OC)c(O)c3)ccc21 | inactive
5 | CC(C)(C)N1C(=O)c2ccc(C(=O)Nc3ccc(O)cc3)cc2C1=O | 8.25 µM (active)
6 | Cc1onc(-c2ccccc2Cl)c1C(=O)Nc1cnn(Cc2ccccc2)c1 | inactive
7 | CCCCc1[nH]c(=O)c(C#N)c2c1CCCC2 | inactive
8 | Cn1c(=O)[nH]c(=O)c2c1[nH]c(=S)n2CCCc1ccccc1 | inactive
9 | CN1CC(=O)N/C1=N\C(=O)Nc1ccc(O)cc1 | inactive
10 | C=C1CCN(Cc2ccccc2)S(=O)(=O)c2ccccc21 | inactive
11 | COc1ccc2cc3c(nc2c1)OCC3 | inactive
12 | CC(/C=N/n1c(-c2ccncc2)n[nH]c1=S)=C\c1ccco1 | inactive
13 | Oc1cc(O)cc(/C=C/c2ccc(O)c(O)c2)c1 | inactive
14 | O=C(NC(=S)NCc1ccccc1)c1cccnc1 | inactive
15 | CCN1CCN(S(=O)(=O)c2ccc3[nH]c(=O)oc3c2)CC1 | inactive
16 | Cc1ccc(CNCCCn2cnc(C(=O)Nc3ccc(C)c(C)c3)n2)o1 | inactive
17 | CCNC(=O)[C@H]1[C@H](CO)[C@H]2Cn3c(ccc(-c4ccccc4)c3=O)[C@H]2N1CC | inactive
18 | Cc1ccccc1NS(=O)(=O)c1ccc(OCC(=O)N2CCCCC2)cc1 | inactive
19 | CCOc1ccccc1NC(=O)CCNS(=O)(=O)c1cccc2nonc12 | inactive

Row | Compound | AC50
20 | CCCCNS(=O)(=O)c1ccc(OCC(=O)OC)cc1 | inactive
21 | COCC#Cc1ccc2c(c1)O[C@H](CN(C)C(=O)CC1CC1)[C@@H](C)CN([C@H](C)CO)S2(=O)=O | inactive
22 | COc1ccc(C2=NS(=O)(=O)N(C)C(C(=O)NC(C)c3ccccc3)=C2)cc1OC (stereo not drawn) | inactive
23 | O=C(c1ccccc1)c1coc2ccc(O)c(Cl)c12 | 12.7 µM (active)
24 | CN1c2ccc(-c3ccccc3)cc2[C@H]2[C@H](CCN2C(=O)CN2CCOCC2)[C@H]1CO | 7.83 µM (active)
25 | Oc1ccccc1-c1cnc2cccnn12 | > 39 µM
26 | COc1cc2ccccc2cc1C(=O)N/N=C/c1cccs1 | inactive
27 | CCOC(=O)c1ccc(N=c2sc(C(=O)OC)cc(=O)n2CCCN2CCOCC2)cc1 | inactive
28 | CCCS(=O)(=O)NC(=O)C1(C)CCN(C(=O)c2ccco2)C1 (stereo not drawn) | inactive
29 | O=C(Cc1ccccn1)c1ccncc1 | inactive
30 | O=C(CC(=O)N/N=C/c1ccc(O)cc1)N/N=C/c1ccc(O)cc1 | 9.03 µM (active)
31 | S=c1nc(-c2ccc(Cl)cc2)[nH][nH]1 | 3.22 µM (active)
32 | CCNC(=O)C[C@@H]1CC[C@H]2[C@@H](COc3ccc(NC(C)=O)cc3C(=O)N2C)O1 | inactive
33 | COc1ccc(C=C2CCC3C(=O)CCCC3(C)C2=O)cc1 (stereo not drawn) | inactive
34 | COc1ccc(/C=C(/C#N)C(=O)Nc2ccc(O)cc2)cc1C(=O)O | 12.2 µM (active)
35 | CCOC(=O)c1[nH]nc(-c2cc(CC)c(O)cc2O)c1-c1cscn1 | inactive
36 | O=C(CCn1c(=O)oc2cc(Cl)ccc21)Nc1ccc(O)cc1 | 4.49 µM (active)
37 | COc1ccc(C2=NS(=O)(=O)N(C)C(C(=O)N(C)Cc3ccccc3)=C2)cc1 | inactive
38 | CC(Oc1ccc(Cl)cc1Cl)C(=O)Nc1ccc(O)cc1 (stereo not drawn) | 12.9 µM (active)
